# This is part of a sample that, as a whole, favours compounds with a hit. Of some 83,000 tested, about 20% had one in any assay.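 Note: values are percent growth. 100 is the growth of untreated cells, values between 100 and 0 indicate rising inhibition; between -100 and 0 indicates cell death.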 Values without a mark were called inactive. Calls of active or inactive are those of the source. How the source made its calls: active means growth percent below 10; inactive means the rest.
# How the values were obtained:
# Assay in all cases: NCI-60 one-dose screen, 48 h (100 = growth as untreated, 0 = no growth, -100 = all killed)
# Conditions in all cases: 10 µM unless noted
# HCT-15 colon = test system: HCT-15 colon
# HT29 colon = test system: HT29 colon
# SNB-75 CNS = test system: SNB-75 CNS
# SNB-19 CNS = test system: SNB-19 CNS
# U251 CNS = test system: U251 CNS
# PC-3 prostate = test system: PC-3 prostate
# SK-MEL-5 melanoma = test system: SK-MEL-5 melanoma
# UACC-62 melanoma = test system: UACC-62 melanoma
# SK-MEL-28 melanoma = test system: SK-MEL-28 melanoma
# SK-MEL-2 melanoma = test system: SK-MEL-2 melanoma
# EKVX NSCLC = test system: EKVX NSCLC
# SN12C renal = test system: SN12C renal
# UO-31 renal = test system: UO-31 renal
# TK-10 renal = test system: TK-10 renal
# ACHN renal = test system: ACHN renal
# CAKI-1 renal = test system: CAKI-1 renal
# A498 renal = test system: A498 renal
# CCRF-CEM leukemia = test system: CCRF-CEM leukemia
# MOLT-4 leukemia = test system: MOLT-4 leukemia
SMILES,growth (HCT-15 colon),growth (HT29 colon),growth (SNB-75 CNS),growth (SNB-19 CNS),growth (U251 CNS),growth (PC-3 prostate),growth (SK-MEL-5 melanoma),growth (UACC-62 melanoma),growth (SK-MEL-28 melanoma),growth (SK-MEL-2 melanoma),growth (EKVX NSCLC),growth (SN12C renal),growth (UO-31 renal),growth (TK-10 renal),growth (ACHN renal),growth (CAKI-1 renal),growth (A498 renal),growth (CCRF-CEM leukemia),growth (MOLT-4 leukemia)
Cc1cc2c(cc1Cl)C(=O)/C(=C/c1ccc(F)cc1)O2,97.8%,102%,95%,90.3%,89.9%,91.1%,93%,76.6%,111%,122%,90.8%,82.1%,-80.7% (active),125%,96.9%,75.3%,149%,94.5%,84.3%
COc1ccc2[nH]c(O)c(N=NC(=O)COc3ccc(NC(=O)Nc4ccccc4)cc3)c2c1,108%,52.4%,31.6%,14.6%,-4.75% (active),40.5%,69.7%,10.1%,8.57% (active),43.6%,65.4%,25%,94.5%,113%,94.2%,82.5%,71.7%,77.9%,77.1%
CSc1ccc(NC(=O)c2ccc3nn(/C(C#N)=C/c4ccccn4)nc3c2)cc1,-72.1% (active),-86.1% (active),35.1%,-75.7% (active),-79.9% (active),-73.7% (active),-92.8% (active),-96.3% (active),-98.4% (active),-89.9% (active),-99% (active),-65.7% (active),-99% (active),-94.7% (active),-95.3% (active),-90.9% (active),-33.9% (active),-47.8% (active),-20.4% (active)
CSc1ccc(C(=O)Nc2ccc3nnn(/C(C#N)=C/c4ccccn4)c3c2)cc1,-41.8% (active),-86.6% (active),55.9%,-3.44% (active),-78.2% (active),7.72% (active),-57.2% (active),-51.3% (active),-50.2% (active),-82% (active),-86.4% (active),-4.37% (active),-100% (active),-74% (active),-93.2% (active),4.99% (active),59.3%,12.6%,12.1%
COc1ccc2oc3c4[nH]c5ccccc5c4c4c(c3c2c1)C(=O)N(C(=O)OC(C)(C)C)C4=O,-23.2% (active),-32% (active),-3.78% (active),11.8%,4.43% (active),-12.9% (active),-99.3% (active),-77.3% (active),-45.5% (active),-46.8% (active),-18.9% (active),-19.3% (active),-12.8% (active),-11% (active),-22.3% (active),-15.3% (active),-10.9% (active),6.52% (active),-28.4% (active)
COCOc1cc2c(=O)c(C)c(C(=O)N[C@@H](Cc3ccccc3)C(O)C(=O)NCc3ccccc3)oc2cc1OC (stereo not given in full),84.3%,43.3%,3.85% (active),15.7%,-36.6% (active),73.4%,10.6%,-14.8% (active),38.9%,-2.79% (active),78.4%,42.7%,81.5%,88.8%,83.7%,50.5%,-6.29% (active),96.1%,87.8%
N#Cc1c(-c2ccc(Cl)cc2)nc2n[nH]c(-c3ccc(Cl)cc3)c2c1-c1cccs1,41.9%,47%,77.5%,75.1%,58.6%,34.3%,40.8%,60.9%,76.1%,58.6%,30.3%,45.7%,35.1%,97.3%,62.8%,39%,105%,38.1%,3.89% (active)
CCN1C(=O)/C(=N\N=C(/C)c2ccc3c(c2)Nc2ccccc2S3)c2cc(Cl)ccc21,46.7%,71.6%,76%,64.4%,73.7%,40.5%,7.2% (active),32.7%,47.2%,70.8%,40.1%,58.9%,56.6%,72.1%,24.6%,48.1%,60.1%,50.8%,37.4%
CC(=O)Nc1ccc(C(=O)NC(=S)Nc2ccc(S(N)(=O)=O)cc2)cc1,106%,92.6%,78.1%,98.4%,94.2%,97.9%,88.3%,86.9%,97%,97.1%,90.1%,91.7%,80.7%,89.1%,102%,87.9%,104%,100%,111%
CC(=O)Nc1cccc(Nc2nc(NCc3ccccc3)c3ccccc3n2)c1,-87.1% (active),-86.5% (active),-93.8% (active),-98.3% (active),-76.4% (active),-73.2% (active),-98.2% (active),-97.8% (active),-95.9% (active),-89.2% (active),-97.6% (active),-90.2% (active),-98.5% (active),-96.7% (active),-100% (active),-94.8% (active),-99.3% (active),-13.8% (active),-61% (active)
COc1ccc2[nH]cc(-c3nc(N)nnc3-c3cn(C)c4ncccc34)c2c1,44.4%,35.6%,14.2%,63.8%,60.1%,68.4%,31.2%,37.7%,62.3%,49.4%,63.7%,59.6%,43.9%,93.1%,67.3%,38.8%,104%,67.7%,41.3%
COc1ccc(NC(=O)Cn2c(O)c(N=Nc3ccc(S(N)(=O)=O)cc3)c3ccccc32)cc1,79%,-2.87% (active),59.7%,23%,-32.5% (active),14.4%,62.3%,20.7%,26.7%,50.6%,62%,60%,84.1%,–,35.2%,27.4%,103%,85.3%,73.6%
COc1cc(C2CC(c3cc(OC)c(OC)c(OC)c3)=Nc3c(N)nc(N)nc3N2)ccc1Oc1nc(NCCO)nc(N2CCOCC2)n1 (stereo not given),102%,107%,88.7%,94.9%,101%,100%,99%,102%,108%,–,84.3%,93%,84.1%,120%,101%,80.8%,105%,102%,96.7%
O=C(COc1ccc(NC(=O)Nc2ccc(Cl)c(Cl)c2)cc1)N=Nc1c(O)[nH]c2ccc([N+](=O)[O-])cc12,88.5%,81.6%,66.2%,67%,19.4%,71.6%,90.7%,85.6%,57.6%,48.7%,85.6%,52.6%,85.3%,–,77.8%,72%,98.2%,30.4%,28%
CC(=O)Nc1cccc(-c2nc3cc(-c4ccc(O)cc4)ccc3n2C)c1,41.6%,62.6%,62.5%,51.2%,58.7%,47.9%,-9.75% (active),15.7%,–,–,35.1%,43.8%,38.4%,59%,16%,38.5%,86.8%,28.3%,9.2% (active)

# Reference: PubChem BioAssay (NCI)
